Values without a mark were called inactive. Calls of active or inactive are those of the source. The rule behind the calls is not given here.
Test: xanthine oxidase superoxide generation blockade – biochemical, counter-screen for NOX1 inhibitor project, late-stage follow-up (AID 2556)
Conditions: xanthine oxidase superoxide assay

SMILES | IC50
CN(C)c1ccc(NC(=O)Nc2ccc(OCc3ccccc3)cc2)cc1 | 2 µM (active)
FC(F)(F)c1ccc2c(c1)Nc1ccccc1S2 | 20.7 µM
COc1cc(-c2nc(-c3ccccc3)c(-c3ccccc3)[nH]2)ccc1O | 11.2 µM
Cc1cc(Cl)ccc1NC(=S)NNC(=S)Nc1ccc(F)cc1 | 11 µM
c1ccc2c(c1)Nc1nc3ccccc3nc1N2 | 3.5 µM (active)
O=C(Oc1ccccc1N1CCCCC1)c1sc2ccccc2c1Cl | 11.1 µM
